33 compounds from PubChem BioAssay (Tox21) can be followed below.

The nature of assay [1]: qHTS assay to identify small molecule antagonists of the glucocorticoid receptor (GR) signaling pathway - cell viability counter screen (AID 720693). Also: nearly all actives have a fitted effect of over 55% in size.
Assay [2] is described as follows: qHTS assay for identifying genotoxic compounds that show differential cytotoxicity against isogenic chicken DT40 cell lines with known DNA damage response pathways - wild type cell line (AID 743012). Also: nearly all actives have a fitted effect of over 60% in size. Also: potency is read from the fitted curve at half-maximal effect. The gist of the method:
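Wild type DT40, 300 cells/well, ~0.5 h settle at 37 C/5% CO2; compounds in DMSO added by pintool; 40 h at 37 C/5% CO2; CellTiter-Glo, 30 min RT; luminescence.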
A general note: In qHTS, concentration-response curves come from the screen itself.

A short description of assay [3]: qHTS assay for identifying genotoxic compounds that show differential cytotoxicity against isogenic chicken DT40 cell lines with known DNA damage response pathways - Rev3 mutant cell line (AID 743014). Also: nearly all actives have a fitted effect of over 55% in size. Also: potency is read from the fitted curve at half-maximal effect.
Assay [4] in a line: qHTS assay for identifying genotoxic compounds that show differential cytotoxicity against isogenic chicken DT40 cell lines with known DNA damage response pathways - Rad54/Ku70 mutant cell line (AID 743015). Also: nearly all actives have a fitted effect of over 60% in size. Also: potency is read from the fitted curve at half-maximal effect.
The nature of assay [5]: qHTS assay to identify small molecule antagonists of the androgen receptor (AR) signaling pathway - cell viability counter screen (AID 743033; also: nearly all actives have a fitted effect of over 45% in size).
The nature of assay [6]: qHTS assay to identify small molecule antagonists of the androgen receptor (AR) signaling pathway using the MDA cell line - cell viability counter screen (AID 743041; also: nearly all actives have a fitted effect of over 45% in size). The gist of the method: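 MDA-kb2 AR-luc human breast carcinoma cells (MMTV-luciferase, AR/GR responsive) were treated with compounds plus R1881 agonist for 16 h at 37 °C. Viability was read as CellTiter-Fluor fluorescence in the same wells as the reporter assay.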

Each structure is given as a SMILES string. “And” between values parts separate entries of the source, which are not always exact repeats. Equal entries are not always repeated. Inconclusive results are not listed. Where a structure was tested more than once in an assay, its records may differ in their call. The source made the active and inactive calls. Calls follow the shape of the dose curve; as a rule, active = well fitted curve in the direction sought with a large enough effect in the repeat runs; inconclusive = weak or mixed curves; inactive = no such curve, though single readings can be large; an effect the other way counts as inactive or inconclusive.

On to `Cc1ccc2nc(N)[nH]c(=O)c2c1Sc1ccncc1`, for which the Potency entry in assay [1], in assay [5] and in assay [6] was “inactive” each time. Further, the Potency in assay [2] was 1.88 µM (active); in assay [3], 0.944 µM (active); in assay [4], 0.596 µM (active).
With `O=C(O)CNC(=O)c1ccccc1I`, the Potency entry in assay [1], in assay [2], in assay [3], in assay [4], in assay [5] and in assay [6] was “inactive” in each case.
For the compound `CC1C(C)(C)C2=C(C(=O)CCC2)C1(C)C` (stereo unspecified), the Potency entry in assay [1], in assay [2], in assay [3], in assay [4], in assay [5] and in assay [6] was “inactive” in each case.
For `COc1ccc(C2C(=O)c3ccccc3C2=O)cc1`, the Potency entry in assay [1], in assay [2], in assay [3], in assay [4], in assay [5] and in assay [6] was “inactive” each time.
For `Cc1ccc(Cl)cc1N`, the Potency entry in assay [1], in assay [2], in assay [3], in assay [4], in assay [5] and in assay [6] was “inactive” in each case.
With `CC(C)COC(=O)COc1cc(Cl)c(Cl)cc1Cl`, the Potency result in assay [1], in assay [2], in assay [3], in assay [4], in assay [5] and in assay [6] was “inactive” each time.
For the compound `COC(CC(C)CCCC(C)(C)O)OC` (stereo unspecified), the Potency result in assay [1], in assay [2], in assay [3], in assay [4], in assay [5] and in assay [6] was “inactive” in each case.
Regarding `CCCCCc1ccco1`, the Potency result in assay [1], in assay [5] and in assay [6] was “inactive” throughout. Moreover, the Potency was 39.8 µM (active) in assay [2], 44.7 µM (active) in assay [3] and 31.6 µM (active) in assay [4].
As for `CC(C)(C)NCC(O)COc1cccc2c1C[C@H](O)[C@H](O)C2` (stereo partly specified), the Potency entry in assay [1], in assay [2], in assay [3], in assay [4], in assay [5] and in assay [6] was “inactive” each time.
As for `NC(=O)CCCCC(N)=O`, the Potency result in assay [1], in assay [2], in assay [3], in assay [4], in assay [5] and in assay [6] was “inactive” in each case.
As for `Nc1ccn([C@H]2CS[C@@H](CO)O2)c(=O)n1`, the Potency result in assay [1], in assay [2], in assay [3], in assay [4], in assay [5] and in assay [6] was “inactive” in each case.
With `CC(C)C(=O)OCCOc1ccccc1`, the Potency result in assay [1], in assay [2], in assay [3], in assay [4], in assay [5] and in assay [6] was “inactive” in each case.
Regarding `Cc1ccc2c(c1)CCCN2`, the Potency entry in assay [1], in assay [2], in assay [3], in assay [4], in assay [5] and in assay [6] was “inactive” throughout.
`CCOC(=O)c1c(N)sc2c1CCN(Cc1ccccc1)C2`: the Potency entry in assay [1], in assay [5] and in assay [6] was “inactive” each time. For the same compound, the results for the Potency in assay [2], in assay [3] and in assay [4] were 29.8 µM (active), 29.8 µM (active) and 26.6 µM (active), respectively.
In the case of `CC(C)N(C)C`, the Potency entry in assay [1], in assay [2], in assay [3], in assay [4], in assay [5] and in assay [6] was “inactive” in each case.
As for `ClC1=C(Cl)C1(Cl)Cl`, the Potency result in assay [1], in assay [2], in assay [3], in assay [4], in assay [5] and in assay [6] was “inactive” throughout.
Regarding `O=C(O)CCCc1c[nH]c2ccccc12`, the Potency result in assay [1], in assay [2], in assay [3], in assay [4], in assay [5] and in assay [6] was “inactive” throughout.
In the case of `O=C(c1ccccc1)C1CCC1`, the Potency result in assay [1], in assay [2], in assay [3], in assay [4], in assay [5] and in assay [6] was “inactive” throughout.
For `CCNc1nc(N)nc(Cl)n1`, the Potency result in assay [1], in assay [2], in assay [3], in assay [4], in assay [5] and in assay [6] was “inactive” in each case.
As to `CC[C@H]1OC(=O)[C@H](C)[C@@H](O[C@H]2C[C@@](C)(OC)[C@@H](O)[C@H](C)O2)[C@H](C)[C@@H](O[C@@H]2O[C@H](C)C[C@H](N(C)C)[C@H]2O)[C@](C)(O)C[C@@H](C)/C(=N\OCOCCOC)[C@H](C)[C@@H](O)[C@]1(C)O`, the Potency result in assay [1], in assay [5] and in assay [6] was “inactive” each time. For the same compound, the Potency result in assay [2] is “inactive and 14.3 µM (active)”; in assay [3] it was “inactive and 8.07 µM (active)”; in assay [4] it was “inactive and 14.3 µM (active)”.
For the compound `CCOCCC(=O)OCC`, the Potency result in assay [1], in assay [2], in assay [3], in assay [4], in assay [5] and in assay [6] was “inactive” in each case.
Regarding `CC1=C2[C@@H]([C@H](C)CC[C@H]2/C=C(\C)C(=O)O)[C@H](O)C1`, the Potency entry in assay [1], in assay [2], in assay [3], in assay [4], in assay [5] and in assay [6] was “inactive” throughout.
In the case of `SCCc1cnccn1`, the Potency result in assay [1], in assay [2], in assay [3], in assay [4], in assay [5] and in assay [6] was “inactive” in each case.
Consider `CC(O)Cn1cnc2c1c(=O)n(C)c(=O)n2C` (stereo unspecified), for which the Potency result in assay [1], in assay [2], in assay [3], in assay [4] and in assay [6] was “inactive” in each case.
In the case of `O=C1OC[C@H](Cc2cccc(O)c2)[C@H]1Cc1cccc(O)c1`, the Potency result in assay [1], in assay [2], in assay [3], in assay [4], in assay [5] and in assay [6] was “inactive” in each case.
With `O=C(NC(Cc1cc(=O)[nH]c2ccccc12)C(=O)O)c1ccc(Cl)cc1` (stereo unspecified), the Potency result in assay [1], in assay [2], in assay [3], in assay [4], in assay [5] and in assay [6] was “inactive” throughout.
As for `CC(=O)OCCC1CCCCC1`, the Potency result in assay [1], in assay [2], in assay [3], in assay [4], in assay [5] and in assay [6] was “inactive” each time.
As for `CCCCCCCCCCCCCOC(=O)CCSCCC(=O)OCCCCCCCCCCCCC`, the Potency result in assay [1], in assay [2], in assay [3], in assay [4], in assay [5] and in assay [6] was “inactive” throughout.
For `COc1ccc(-c2cc(C(F)F)nn2-c2ccc(S(N)(=O)=O)cc2)cc1F`, the Potency result in assay [1], in assay [2], in assay [3], in assay [4], in assay [5] and in assay [6] was “inactive” throughout.
Consider `Cc1cccc(C)c1NC(=O)c1cc(S(N)(=O)=O)c(Cl)cc1O`, for which the Potency result in assay [1], in assay [2], in assay [3], in assay [4], in assay [5] and in assay [6] was “inactive” each time.
On to `Cc1ccc(N(CCO)CCO)cc1`, for which the Potency entry in assay [1], in assay [2], in assay [3], in assay [4], in assay [5] and in assay [6] was “inactive” each time.
With `Cc1ccc(S(=O)(=O)NC(=O)NC2CCCCC2)cc1`, the Potency entry in assay [1], in assay [2], in assay [3], in assay [4], in assay [5] and in assay [6] was “inactive” in each case.
Take `CCN(CC)C(=O)N1CCN(C)CC1`: the Potency result in assay [1], in assay [2], in assay [3], in assay [4] and in assay [6] was “inactive” each time.
